{"source": "PubChem BioAssay AID504326", "about": "(The Scripps Research Institute Molecular Screening Center, 2011)", "note": "The whole screen tested about 340,000 compounds, of which about 990 (0.29%) were called active. For the sample, actives were picked, then their nearest neighbours and some compounds at random. A number with no mark means an inactive call. No stated cut-off is given here; in the data, active means activation above about 18%; inactive means the rest.", "data": [{"molecular_target": "Mu-type opioid receptor (Homo sapiens) + Delta-type opioid receptor (Homo sapiens) (UniProt P35372+P41143)", "sequence (P35372 whole entry, looked up)": "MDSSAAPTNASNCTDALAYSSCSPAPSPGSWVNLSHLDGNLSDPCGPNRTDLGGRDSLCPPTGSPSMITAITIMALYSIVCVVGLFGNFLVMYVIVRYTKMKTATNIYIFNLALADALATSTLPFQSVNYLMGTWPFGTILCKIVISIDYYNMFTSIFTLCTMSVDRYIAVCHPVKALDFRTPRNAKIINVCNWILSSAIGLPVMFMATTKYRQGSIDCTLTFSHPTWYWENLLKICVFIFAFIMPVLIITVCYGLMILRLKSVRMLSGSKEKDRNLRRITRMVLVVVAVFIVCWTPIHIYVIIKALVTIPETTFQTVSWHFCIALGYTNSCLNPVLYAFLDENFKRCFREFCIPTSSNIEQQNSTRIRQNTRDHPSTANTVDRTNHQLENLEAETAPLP", "sequence (P41143 whole entry, looked up)": "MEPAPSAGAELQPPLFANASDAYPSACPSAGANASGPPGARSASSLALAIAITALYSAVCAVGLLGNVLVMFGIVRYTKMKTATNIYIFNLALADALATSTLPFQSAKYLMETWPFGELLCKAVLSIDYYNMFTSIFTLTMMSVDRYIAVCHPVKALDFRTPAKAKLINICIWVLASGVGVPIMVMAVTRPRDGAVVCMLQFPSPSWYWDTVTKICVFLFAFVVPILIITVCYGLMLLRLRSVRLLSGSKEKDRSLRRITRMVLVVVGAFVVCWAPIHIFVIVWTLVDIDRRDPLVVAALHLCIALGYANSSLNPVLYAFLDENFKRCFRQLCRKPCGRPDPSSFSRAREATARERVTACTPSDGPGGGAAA", "assay": "agonists of OPRM1-OPRD1 heterodimerization, primary screen, cell-based, luminescence (AID 504326);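 further: 0% = vehicle-treated cells and 100% = reference agonist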", "settings": "cells, at 9.3 µM, stronger effect = higher value", "values": [{"compound": "COc1cccc(CC2(CO)CCCN(Cc3nc(-c4cccs4)oc3C)C2)c1", "note": "(configuration not stated)", "activation": "0.45%"}, {"compound": "CN(Cc1ccccc1)C(=O)c1ccc(COc2ccccc2)cc1", "activation": "1.93%"}, {"compound": "COc1ccc(NC(=O)CCC(=O)Nc2cc(OC)c(NC(=O)c3ccco3)cc2OC)c(OC)c1", "activation": "0.82%"}, {"compound": "COc1cccc(CNc2nc(C(F)(F)F)nc3ccccc23)c1", "activation": "5.18%"}, {"compound": "COc1ccc2sc(N(CCCN(C)C)C(=O)c3ccc(S(=O)(=O)N(C)C4CCCCC4)cc3)nc2c1", "activation": "-0.93%"}, {"compound": "CC(OC(=O)/C=C/c1ccccc1)C(=O)NC1CCCCC1C", "note": "(configuration not stated)", "activation": "-0.81%"}, {"compound": "Cc1ccc(S(=O)(=O)NC(C)C(=O)Nc2ccccc2C(=O)N2CCCC2)cc1", "note": "(configuration not stated)", "activation": "2.72%"}, {"compound": "Cc1ccc(S(=O)(=O)NC(C(=O)N2CCOCCOCCOCCOCC2)c2ccccc2)cc1", "note": "(configuration not stated)", "activation": "-1.61%"}, {"compound": "COCCCNc1nc2c(-c3cccc(C)c3)nnn2c2ccc(Cl)cc12", "activation": "41.8% (active)"}, {"compound": "CC(Sc1nnc(CNC(=O)c2ccccc2F)n1C)C(=O)Nc1nccs1", "note": "(configuration not stated)", "activation": "-0.21%"}, {"compound": "CCOc1ccc(C(=O)Nc2ccc(S(=O)(=O)NCC3CCCO3)cc2)cc1OCC", "note": "(configuration not stated)", "activation": "-4.05%"}, {"compound": "COCCN(CCOC)S(=O)(=O)c1ccc(/C(O)=C(\\C#N)c2nc3ccccc3[nH]2)cc1", "activation": "-0.63%"}, {"compound": "CC1(C)C(C=C(Cl)Cl)C1C(=O)N(Cc1ccc(Cl)cc1)C1CCS(=O)(=O)C1", "note": "(configuration not stated)", "activation": "0.69%"}, {"compound": "C=CCN(C(=O)c1cc(C)cc(C)c1)C1(C(=O)Nc2ccccc2)CCN(C(C)C)CC1", "activation": "0.59%"}, {"compound": "CCC(C)(C)C1CCC(=NNC(=O)c2ccc(Br)o2)CC1", "note": "(configuration not stated)", "activation": "-0.98%"}, {"compound": "Cc1ccc(CCN2CC(C(=O)NCCc3ccccc3)CC2=O)cc1", "note": "(configuration not stated)", "activation": "-2.88%"}, {"compound": "CC(CNc1ccc([N+](=O)[O-])c2cccnc12)Nc1c([N+](=O)[O-])cc(C(F)(F)F)cc1[N+](=O)[O-]", "note": "(configuration not stated)", "activation": "0.2%"}, {"compound": "Cc1ccc(F)cc1S(=O)(=O)Nc1cccc(C(=O)N2CCCC(C(N)=O)C2)c1", "note": "(configuration not stated)", "activation": "3.39%"}, {"compound": "CC(=O)Nc1ccc(S(=O)(=O)N(C)c2ccc(OCC(=O)OCC(=O)N3CCCCC3)cc2)cc1", "activation": "-0.7%"}, {"compound": "COc1cccc(NC(=O)c2ccccc2N(Cc2ccccc2)S(C)(=O)=O)c1", "activation": "-3.67%"}, {"compound": "CCc1ccc(C(CNc2nc(C(F)(F)F)nc3ccccc23)N(C)C)cc1", "note": "(configuration not stated)", "activation": "81.6% (active)"}, {"compound": "COc1ccc2c(CC(=O)NNC(=O)c3ccccc3F)coc2c1", "activation": "-0.31%"}, {"compound": "O=C(NCc1cn2ccsc2n1)Nc1cccc(Cl)c1", "activation": "-4.06%"}, {"compound": "Cc1ccc(OCCCC(=O)Nc2ccc(S(=O)(=O)Nc3cc(C)nc(C)n3)cc2)cc1", "activation": "0.21%"}, {"compound": "COc1cccc(/C=N/Nc2ccc(S(=O)(=O)Nc3ccccc3C(=O)O)cc2[N+](=O)[O-])c1O", "activation": "-1.24%"}, {"compound": "Cc1cc(C)c2c(=O)[nH]c(SCC(=O)Nc3ccc(Br)cc3)nc2n1", "activation": "2.08%"}, {"compound": "CCOC(=O)C1=C(O)/C(=C/c2ccc(OCC(=O)Nc3ccc(C)cc3)cc2)N=C1C", "activation": "40.8% (active)"}, {"compound": "C/C=C/C=C/C(=O)O", "activation": "-2.37%"}, {"compound": "CCOc1ccc(NC(=O)C2CC(=O)N=C(N)S2)cc1", "note": "(configuration not stated)", "activation": "-2.05%"}, {"compound": "CCN1C(=NCCc2cccnc2)N[C@@H](c2ccccc2)C(C(=O)OC)=C1C", "activation": "0.22%"}, {"compound": "CCOc1ccccc1-c1nc(CN2CCC(C(=O)N3CCOCC3)CC2)c(C)o1", "activation": "-0.49%"}, {"compound": "CCn1c(SCC(=O)Nc2ccc(C)cc2)nc2nc3c(cc2c1=O)CCCC3", "activation": "-0.65%"}, {"compound": "CCOc1ccc(-c2c(C)n([O-])c3c([n+]2=O)CCCC3)cc1", "activation": "-0.63%"}, {"compound": "CN(C)CCCN(C(=O)c1ccc(S(=O)(=O)N2CCCCCC2)cc1)c1nc2ccc(Br)cc2s1", "activation": "1.54%"}, {"compound": "COc1ccc(NC(=O)CCCN2C(=O)C(c3ccccc3)Oc3cccnc32)cc1", "note": "(configuration not stated)", "activation": "2.07%"}, {"compound": "O=C(Nc1ncccc1O)c1ccc(S(=O)(=O)N2CCCCCC2)cc1", "activation": "-4.61%"}, {"compound": "COc1cc(C(=O)OC(C)C(=O)NCC2CCCCC2)cc(NC(=O)c2ccco2)c1OC", "note": "(configuration not stated)", "activation": "26.7% (active)"}, {"compound": "COc1ccc(CCNC(=O)C(Sc2ccccn2)c2ccccc2)cc1OC", "note": "(configuration not stated)", "activation": "-2.64%"}, {"compound": "COCCOC1CCN(C(=O)c2ccc(OC)c(OC3CCN(C(C)C)CC3)c2)CC1", "activation": "-3.67%"}, {"compound": "COCCNC(=O)C(c1ccc(C)cc1)N(C(=O)CCC(=O)Nc1ccccn1)c1cccc(C)c1", "note": "(configuration not stated)", "activation": "-0.25%"}, {"compound": "CC(NC(=O)Nc1ccccc1)C(c1cccs1)N1CCN(c2ccccc2)CC1", "note": "(configuration not stated)", "activation": "-1.69%"}, {"compound": "CN(C)CCCN(C(=O)c1ccc(S(=O)(=O)N2CCCc3ccccc32)cc1)c1nc2ccc(F)cc2s1", "activation": "268% (active)"}, {"compound": "Cc1ccc(O)c(NC(=S)NC(=O)COc2ccc(Br)cc2)c1", "activation": "22.7% (active)"}, {"compound": "N#C/C(=C(/O)COc1cccc2ccccc12)c1nc2ccccc2[nH]1", "activation": "20.5% (active)"}, {"compound": "O=C(Nc1ccncc1)c1cc(-c2ccccn2)nc2ccc(Br)cc12", "activation": "-0.71%"}, {"compound": "O=C(COc1ccc2ccc(=O)oc2c1)NCC(O)c1ccccc1", "note": "(configuration not stated)", "activation": "-1.9%"}, {"compound": "O=C(NCCc1ccccc1)c1c[nH]c2ccc(F)cc2c1=O", "activation": "-1.1%"}, {"compound": "Cc1cc(C)c(S(=O)(=O)N2C=CC(C(F)(F)F)=NCC2)c(C)c1", "activation": "0.24%"}, {"compound": "CCOC(=O)N1CCN(c2c(NCCN3CCN(c4ccccc4F)CC3)c(=O)c2=O)CC1", "activation": "-1.83%"}, {"compound": "O=C(CNC(=O)c1ccccc1F)c1ccc(Br)cc1", "activation": "-3.5%"}, {"compound": "CC(=O)c1ccc(NC(=O)C(C)NCc2ccc(Cl)cc2)cc1", "note": "(configuration not stated)", "activation": "-0.65%"}, {"compound": "COc1ccccc1C(CNC(=O)c1ccc(C)c(S(=O)(=O)N2CCCCC2)c1)N(C)C", "note": "(configuration not stated)", "activation": "33.2% (active)"}, {"compound": "Cc1ccc(N=C2NC(=O)c3cccc([N+](=O)[O-])c32)cc1", "activation": "-1.31%"}, {"compound": "COC(=O)c1ccc(C23CC4(C2)[C@H](CN(Cc2cccnc2)[C@@H]4c2ccccc2)C3c2ccc(Cl)nc2)cc1", "note": "(some centres not stated)", "activation": "19.2% (active)"}, {"compound": "COc1ccccc1CNC(=O)c1ccc(Cl)c(S(=O)(=O)N2CCCC2)c1", "activation": "-1.63%"}, {"compound": "COc1cccc(-n2c(SCC(=O)NC3CCCCC3)nc3n[nH]c(C)c3c2=N)c1", "activation": "0.14%"}, {"compound": "CN(CC(=O)NCc1cccnc1)S(=O)(=O)c1cc(Cl)ccc1Cl", "activation": "-3.02%"}, {"compound": "Cc1c(C(=O)c2cccc([N+](=O)[O-])c2)c2ccccn2c1CCC#N", "activation": "-2.59%"}, {"compound": "Cc1ccc(Nc2ccccc2N)cc1", "activation": "21.4% (active)"}, {"compound": "CCC(C(=O)OCC(=O)Nc1ccccc1-c1ccccc1)c1ccccc1", "note": "(configuration not stated)", "activation": "12.4%"}, {"compound": "O=C(NCc1ccccn1)Nc1ccc(Cl)cc1", "activation": "-2.12%"}, {"compound": "Cc1ccc2nc(-c3ccncc3)cc(C(=O)Nc3ccncc3)c2c1", "activation": "24% (active)"}, {"compound": "Clc1ccc(C2[C@H]3CN(CC4CCCCC4)[C@H](c4ccccc4)C34CC2(c2cccnc2)C4)cn1", "note": "(some centres not stated)", "activation": "-1.67%"}, {"compound": "O=C(C1CC1)N1N=C2CCCCC2C1(O)C(F)(F)F", "note": "(configuration not stated)", "activation": "-1.35%"}, {"compound": "COc1ccc(SC[C@H](Cc2ccccc2)N2CCN(CCc3ccccc3)CCC2=O)cc1", "activation": "26.4% (active)"}, {"compound": "COc1cccc(/C=N/Nc2cc(C)nc(-c3ccccc3O)n2)c1O", "activation": "35.6% (active)"}, {"compound": "CCS(=O)(=O)c1ccc(O)c(NC(=O)COc2ccc(Cl)cc2)c1", "activation": "-5.16%"}, {"compound": "COc1ccc(C(CNC(=O)c2ccc(S(=O)(=O)Nc3ccccc3F)cc2)N(C)C)cc1", "note": "(configuration not stated)", "activation": "-3.41%"}, {"compound": "O=C1N/C(=C/c2cccs2)C(=O)N1Cc1ccc(F)cc1", "activation": "18.9% (active)"}, {"compound": "Cc1ccc(N2C(=O)N3[C@@H]4c5ccccc5OC[C@@H]4[C@@H](c4ccccc4)[C@@]3(C)C2=O)cc1", "activation": "-1.07%"}, {"compound": "COc1cc(/C=N/NC(=O)c2ccoc2C)ccc1OCCN1CCCCC1", "activation": "-0.79%"}, {"compound": "CCOc1ccc(Br)cc1S(=O)(=O)Nc1ccc(C(=O)OC(C)C(=O)N(C)c2ccccc2)cc1", "note": "(configuration not stated)", "activation": "2.35%"}]}]}
